An excerpt weighted towards active compounds, which were near 1.5% of everything screened.
TPT1 inhibitor – blocks Candida albicans tRNA 2'-phosphotransferase; recombinant caTPT1, FP RNA substrate dephosphorylation; inhibition, % at 5 µM; 300,000 tested, 0.81% active; AID 1962;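 active = inhibition above the mean of all tested compounds plus 3 SD, set per screening campaign, cut at about 24% in these data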
CRFBP-R2 agonist – agonists of human CRF-binding protein/CRF-R2 receptor complex | HEK293 CRF-R2/CRF-BP, calcium dye fluorescence (FLIPR); percent of saturating CRF peptide response | 350,000 tested, 0.46% active | AID 588473 | activation, % at 13.2 µM;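 active = activation of at least 50%, plus an integration ratio under a set limit after plate pattern correction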
RTF Ca sens act – increases calcium sensitivity of human cardiac regulated thin filaments. P19429+P45379. IANBD-labeled TnC RTF fluorescence at EC20 calcium; 0% EC20 calcium, 100% full calcium. activation, % at 7.2 µM. 340,000 tested, 0.24% active. AID 493008;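 active = activation above the mean over all tested compounds plus 3 SD, cut at about 30% in these data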;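 also: rise in fluorescence read as greater calcium sensitivity of cardiac thin filaments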
IDE cell activ – IDE (human) activation, cell-based. P14735. 340,000 tested, 0.073% active. AID 493087. HEK cells, FAbeta-B cleavage, fluorescence polarization; 0% vehicle, 100% cell-free pure enzyme wells. activation, % at 5.96 µM;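 active = activation above the mean of all tested compounds plus 3 SD, set per screening campaign, cut at about 17% in these data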
Target sequence (P14735 whole entry, looked up): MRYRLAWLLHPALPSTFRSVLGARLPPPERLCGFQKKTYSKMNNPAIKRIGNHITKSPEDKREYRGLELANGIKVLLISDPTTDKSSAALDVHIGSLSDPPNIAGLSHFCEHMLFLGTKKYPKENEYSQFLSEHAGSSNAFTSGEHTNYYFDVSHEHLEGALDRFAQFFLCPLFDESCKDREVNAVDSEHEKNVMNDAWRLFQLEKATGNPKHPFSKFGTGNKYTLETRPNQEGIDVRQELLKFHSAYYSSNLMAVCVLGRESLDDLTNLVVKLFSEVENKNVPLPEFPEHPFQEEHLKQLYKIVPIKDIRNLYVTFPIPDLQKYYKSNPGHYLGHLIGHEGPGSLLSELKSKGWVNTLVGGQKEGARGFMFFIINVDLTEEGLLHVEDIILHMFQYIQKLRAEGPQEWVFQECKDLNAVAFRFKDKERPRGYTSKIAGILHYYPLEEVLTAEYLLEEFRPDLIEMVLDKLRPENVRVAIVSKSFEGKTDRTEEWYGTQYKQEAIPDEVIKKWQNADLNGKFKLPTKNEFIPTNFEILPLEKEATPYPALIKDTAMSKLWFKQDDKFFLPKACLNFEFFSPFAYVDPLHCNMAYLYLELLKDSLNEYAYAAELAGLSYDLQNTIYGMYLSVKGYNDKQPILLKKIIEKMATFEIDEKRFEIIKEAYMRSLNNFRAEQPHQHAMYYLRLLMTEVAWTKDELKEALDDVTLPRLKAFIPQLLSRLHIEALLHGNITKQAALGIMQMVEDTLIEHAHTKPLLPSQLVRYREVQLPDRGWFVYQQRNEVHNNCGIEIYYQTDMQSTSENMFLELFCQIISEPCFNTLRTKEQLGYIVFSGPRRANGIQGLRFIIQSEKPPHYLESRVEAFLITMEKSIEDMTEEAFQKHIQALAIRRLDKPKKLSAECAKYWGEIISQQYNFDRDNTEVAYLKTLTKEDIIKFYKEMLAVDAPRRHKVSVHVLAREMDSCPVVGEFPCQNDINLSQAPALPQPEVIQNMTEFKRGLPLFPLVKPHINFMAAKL
Cardiac RTF inh – cardiac RTF calcium desensitization; IANBD-labeled cardiac RTF, Ca2+ fluorescence; inhibition, % at 7.15 µM; 340,000 tested, 0.12% active; AID 493244;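 active = inhibition above the mean inhibition of all tested compounds plus 3 SD, cut at about 17% in these data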;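 also: assay run at fixed EC70 calcium of 1.6 mM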
IDE inh – inhibitors of human insulin-degrading enzyme in cells; HEK cells, FAbetaB cleavage, fluorescence polarization; P14735; 320,000 tested, 0.41% active; inhibition, % at 5.59 µM; AID 434962;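 active = percent inhibition above the average of all tested compounds plus 3 SD, set per screening campaign, cut at about 16% in these data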;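 also: IDE supplied by intact live HEK cells; FP after avidin binding of uncleaved biotin substrate so inhibition keeps polarization high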
TPT1 inh confirm – TPT1 (C. albicans) inhibition, confirmation; AID 2149; recombinant caTPT1, fluorescence polarization, RNase T1 coupled; shares compounds with TPT1 inhibitor; inhibition, % at 5 µM; 2,400 tested, 74% active;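 active = inhibition above the primary screen limit, the mean inhibition of all tested compounds plus 3 SD, cut at about 25% in these data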
RNase T1 inh – counter-screen for TPT1 inhibitors: inhibitors of Aspergillus oryzae RNase T1; RNase T1 cleavage, fluorescence polarization, 1536-well; inhibition, % at 5 µM; shares compounds with TPT1 inhibitor; 2,400 tested, 83% active;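 active = inhibition above the solvent-only control well mean plus 3 SD, limit set per screening run, cut at about 23% in these data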;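 also: inhibitors block cleavage so intact labeled substrate keeps polarization high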
IDE cell inh cf – cellular human IDE inhibition, confirmation. shares compounds with IDE inh. HEK cells, FAbetaB cleavage, fluorescence polarization. inhibition, % at 5.59 µM. 1,200 tested, 51% active. AID 435028;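 active = mean inhibition across triplicate wells above the cutoff set by the earlier primary insulin-degrading enzyme screen, cut at about 16% in these data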
HEK293 tox – HEK cell cytotoxicity, counter-screen for IDE inhibitors; inhibition, % at 5.59 µM; 1,200 tested, 28% active; shares compounds with IDE inh; HEK293 cytotoxicity, ATP luminescence; in the data active = inhibition above about 22%
Each line names hits and unclear results; the compound was inactive in the other large screens (follow-up assays come after a bar, where shown).

Cc1ccc(NC(=O)COC(=O)C2=NN(c3ccccc3)C(=O)CC2)c(Br)c1	none (no result: TPT1 inhibitor)
NC(=O)CC[C@H](NC(=O)OCc1ccccc1)C(=O)OCc1ccc(Cl)cc1	none
CCN(CC)c1ccc(/C=C(/C#N)c2nc3ccc(C)cc3[nH]2)c(OC(C)C)c1	TPT1 inhibitor 138.8, CRFBP-R2 agonist 175.9, RTF Ca sens act 173.6, IDE inh 136.2 | TPT1 inh confirm 130.0 | RNase T1 inh 124.2 | IDE cell inh cf 152.4 | HEK293 tox 23.1
OCCCNC(=S)Nc1ccc(Br)cc1Cl	none
N#Cc1cc(C(=O)c2cc(F)ccc2O)cn(-c2nccs2)c1=O	TPT1 inhibitor 55, CRFBP-R2 agonist 341, RTF Ca sens act 54, IDE inh 33 | TPT1 inh confirm 57 | RNase T1 inh 67 | IDE cell inh cf 67 | HEK293 tox inactive
N/C(=N\NC(=O)c1cccs1)c1cc2ccccc2oc1=O	none
Cc1cccnc1NC(=O)c1cccc(S(=O)(=O)N2CCCc3ccccc32)c1	none
C=CCOc1cccc(C(=O)Nc2ncn[nH]2)c1	none
O=C(N/N=C/c1ccc(N2CCOCC2)s1)c1ccc(O)cc1	none (no result: TPT1 inhibitor, RTF Ca sens act, IDE cell activ, Cardiac RTF inh, IDE inh)
N#CCc1ccc(Oc2ncc(C(F)(F)F)cc2Cl)cc1	none
CCCCN1C(=O)c2cccc3cc(O)cc(c23)C1=O	TPT1 inhibitor 37, IDE inh 21 | TPT1 inh confirm 42 | RNase T1 inh 48 | IDE cell inh cf 28 | HEK293 tox inactive
CCN(CC)C(=O)[C@H]1CC(CC(=O)NCc2ccco2)C(=O)N2CCc3c([nH]c4ccc(OC)cc34)[C@]12C (stereo not given in full)	none (no result: TPT1 inhibitor, IDE inh)
O=C(NN1C(=O)/C(=C/C=C/c2ccccc2)SC1=S)c1ccncc1	TPT1 inhibitor 130.8, IDE inh 24.5 | TPT1 inh confirm 34.5 | RNase T1 inh 46.7 | IDE cell inh cf inactive | HEK293 tox inactive
O=c1[nH]c2ccccc2nc1/C=C(\O)c1cccs1	TPT1 inhibitor 71, CRFBP-R2 agonist 224, RTF Ca sens act 61, IDE inh 47 | TPT1 inh confirm 117 | RNase T1 inh 114 | IDE cell inh cf 75 | HEK293 tox inactive
Cc1ccccc1Nc1nnc(-c2ccc(C(=O)NCCO)cc2)c2ccccc12	none
C=CCN1C(=O)/C(=C/c2ccc(OCC(=O)O)cc2)S/C1=N/c1nccs1	none
COc1ccc(S(=O)(=O)NCc2cccnc2)cc1C(=O)Nc1ccccc1	none
CN(C)/C=C1/Sc2ccccc2C1=O	none
C=CCn1c(C)c(/C=C/c2cc[n+](C)cc2)c2ccccc21	TPT1 inhibitor 118.8, RTF Ca sens act 114.2, IDE inh 87.0 | TPT1 inh confirm 127.2 | RNase T1 inh 122.0 | IDE cell inh cf 97.3 | HEK293 tox 78.1
Cc1ccccc1-n1c(SCc2c(C)noc2C)nnc1-c1cccnc1	none
COc1cc(/C=C2/CCC/C(=C\c3cc(O)c(OC)c(Cl)c3)C2=O)cc(Cl)c1O	TPT1 inhibitor 36.4, IDE inh 23.5 | TPT1 inh confirm inactive | RNase T1 inh 23.2 | IDE cell inh cf 24.1 | HEK293 tox 87.4
O=[N+]([O-])c1cccc(-c2nnc(-c3ccccc3F)o2)c1	none (no result: TPT1 inhibitor, IDE inh)
CCN(CC)c1ccc(/C=C(/C#N)C(=O)NC(C)C)o1	TPT1 inhibitor 169.3, RTF Ca sens act 71.5, IDE inh 26.8 | TPT1 inh confirm 186.0 | RNase T1 inh 172.8 | IDE cell inh cf 30.4 | HEK293 tox inactive
OCC[n+]1ccc(/C=C/c2c[nH]c3ccccc23)cc1	TPT1 inhibitor 57, CRFBP-R2 agonist 119, RTF Ca sens act 189, IDE inh 24 | TPT1 inh confirm 59 | RNase T1 inh 65 | IDE cell inh cf 39 | HEK293 tox 57
Cc1sc2nc(CSC(C)C(=O)Nc3ccccn3)[nH]c(=O)c2c1C (stereo not given)	none (no result: TPT1 inhibitor)
Cc1cc(C)c(C#N)c(SCC(=O)c2ccccc2)n1	none
Cc1c(O)c2c3c(cccc3c1O)C(=O)N(c1ccccc1)C2=O	TPT1 inhibitor 39.2, CRFBP-R2 agonist 168.4, RTF Ca sens act 51.7, IDE inh 60.3 | TPT1 inh confirm 27.4 | RNase T1 inh 39.7 | IDE cell inh cf 86.6 | HEK293 tox inactive
CCOc1cc(N(CC)CC)ccc1/C=C(/C#N)c1nc2ccccc2[nH]1	TPT1 inhibitor active, CRFBP-R2 agonist 96.6, RTF Ca sens act 106.0, IDE inh 107.7 | TPT1 inh confirm 183.5 | RNase T1 inh 165.7 | IDE cell inh cf 143.6 | HEK293 tox 28.9
O=C(O)Cn1cc(/C=C/[N+](=O)[O-])c2ccccc21	none
CC(C)NC(=O)N(C)C[C@@H]1OCc2cnnn2CCCC(=O)N([C@H](C)CO)C[C@@H]1C	none (no result: TPT1 inhibitor, RTF Ca sens act, IDE cell activ, Cardiac RTF inh, IDE inh)
COc1cc(/C=N/N2C(=O)CSC2=S)ccc1O	TPT1 inhibitor 28, IDE inh 26 | TPT1 inh confirm 28 | RNase T1 inh 40 | IDE cell inh cf 44 | HEK293 tox inactive
Cc1ccc(C)c(NS(=O)(=O)c2ccccc2C)c1	none (no result: TPT1 inhibitor, IDE inh)
Cn1cc(/C=C2\SC(=S)N(NC(=O)c3ccccc3)C2=O)c2ccccc21	TPT1 inhibitor 137.2, CRFBP-R2 agonist 71.9, RTF Ca sens act 70.2, IDE inh 27.6 | TPT1 inh confirm 54.7 | RNase T1 inh 61.5 | IDE cell inh cf 46.2 | HEK293 tox inactive
Cc1ccc(/C=C/C(=O)CCC(=O)O)cc1	none
COc1ccc(/C=c2\s/c(=C/C(=O)c3ccc(C)cc3)[nH]c2=O)c(OC)c1	TPT1 inhibitor 66.9, CRFBP-R2 agonist 123.5, RTF Ca sens act 99.1, IDE inh 88.3 | TPT1 inh confirm 28.4 | RNase T1 inh 37.1 | IDE cell inh cf 111.8 | HEK293 tox inactive
O=C(NN1C(=O)/C(=C/c2ccc(O)cc2)SC1=S)c1ccccc1O	TPT1 inhibitor 54.6, IDE inh 102.8 | TPT1 inh confirm 64.9 | RNase T1 inh 71.8 | IDE cell inh cf 120.4 | HEK293 tox inactive
COCCCn1c(SCC(=O)NC2CCCC2)nnc1-c1cccs1	none
